Reference: PubChem BioAssay (Tox21)
Where “and” joins values, the source holds several entries; their conditions need not be identical. Equal entries are not always repeated. Inconclusive results are not listed. Values without a mark were called inactive. Calls of active or inactive are those of the source. Calls follow the shape of the full dose curve.

target: Acetylcholinesterase (Homo sapiens) (UniProt P22303); assay: Acetylcholinesterase (AChE) small molecule antagonists: colormetric cell-based qHTS assay (AID 1347395); details: SH-SY5Y cells AChE activity, colorimetric (Ellman); series mostly up to 115 µM; activity, negative = inhibition: at the top concentration; also: nearly all actives have a fitted effect of over 30% in size
Sequence (P22303 whole entry, looked up): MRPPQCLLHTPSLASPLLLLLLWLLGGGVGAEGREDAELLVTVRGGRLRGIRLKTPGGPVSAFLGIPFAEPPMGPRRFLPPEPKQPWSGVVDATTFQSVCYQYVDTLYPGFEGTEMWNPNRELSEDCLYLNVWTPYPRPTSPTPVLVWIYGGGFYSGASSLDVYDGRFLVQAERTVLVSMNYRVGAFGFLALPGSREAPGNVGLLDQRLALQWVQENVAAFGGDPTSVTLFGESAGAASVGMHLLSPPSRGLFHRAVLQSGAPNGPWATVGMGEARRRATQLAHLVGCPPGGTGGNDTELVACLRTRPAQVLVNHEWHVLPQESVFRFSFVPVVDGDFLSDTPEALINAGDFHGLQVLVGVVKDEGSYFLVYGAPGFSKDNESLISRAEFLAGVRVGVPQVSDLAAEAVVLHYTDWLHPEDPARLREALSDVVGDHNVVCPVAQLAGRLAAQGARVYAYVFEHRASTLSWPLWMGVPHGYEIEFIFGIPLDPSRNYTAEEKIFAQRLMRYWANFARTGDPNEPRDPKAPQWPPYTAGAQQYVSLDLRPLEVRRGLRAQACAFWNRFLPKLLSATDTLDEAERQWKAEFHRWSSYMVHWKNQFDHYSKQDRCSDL
Method in brief: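 AChE inhibition read colorimetrically via DTNB–thiocholine in SH-SY5Y cells. Compound 30 min, substrate 90 min, both 37 C.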
% is scaled to controls: 0 for no effect and ±100 for the full control effect; potency is read from the fitted curve at half-maximal effect.

Compound | activity, negative = inhibition | Potency
C[C@]12CC[C@H]3[C@@H](CCC4=CC(=O)CC[C@@H]43)[C@@H]1CC[C@@H]2OC(=O)CCC1CCCCC1 | -1.46% [at 52.9 µM] | –
CCCCNP(N)(N)=S | -4.93% | –
c1cc2ccc3cccc4ccc(c1)c2c34 | 5.87% | –
C=CC(C)=O | 2.7% | –
Clc1cc(C(Cl)(Cl)Cl)cnc1Cl | -0.0059% | –
C/C=C/C=O | -1.11% | –
CC1(C)[C@H](C=C(Cl)Cl)[C@@H]1C(=O)O[C@@H](C#N)c1cccc(Oc2ccccc2)c1 | 5.61% | –
Cc1c(F)c(F)c(COC(=O)C2C(/C=C(\Cl)C(F)(F)F)C2(C)C)c(F)c1F (stereo not given) | 0.0235% | –
Nc1nc(N)nc(N)n1 | 1.09% | –
CCOS(C)(=O)=O | 3.34% | –
O=C(CBr)OCc1ccccc1 | 1.52% | –
O=S(=O)(O)C(F)(F)C(F)(F)C(F)(F)C(F)(F)F | -3.45% | –
Cc1ccc(N)cc1C | 2.45% | –
CC[C@H]1C[C@H]2[C@@H]3CCC4=CC(=O)CC[C@@H]4[C@H]3CC[C@]2(C)[C@H]1O | 2.91% [at 52.9 µM] | –
O=Cc1ccc2c(c1)OCO2 | 0.307% | –
COC(=O)C(Br)CBr (stereo not given) | 1.16% | –
C=COC(C)=O | 1.19% | –
CC1C(=O)C[C@]2(C(C)C)C[C@H]12 (stereo not given in full) | -0.631% | –
Brc1ccccc1 | 0% | –
CO/N=C(/C(=O)OC)c1ccccc1COc1ccccc1C | -1.89% | –
CC(C)(Cl)[N+](=O)[O-] | 0.205% | –
CC(C)O.CC(C)O.OCCN(CCO)CCO.OCCN(CCO)CCO.[Ti] | 1.26% | –
CCOP(=S)(OCC)Oc1nc(Cl)c(Cl)cc1Cl | – | 35.7 µM (active) and 35.6 µM (active)
ClP(Cl)(Cl)(Cl)Cl | 2.08% | –
CC(=O)NC1CCSC1=O (stereo not given) | 1.28% [at 52.9 µM] | –
